FMDV inh: High Throughput Screening for Foot and Mouth Disease Virus Antivirals; Potency, µM (top dose mostly 57.9 µM), most hits filed as inhibitors; AID 1159524, 2015; FMDV antiviral cell-based qHTS; hit rate 1.2% among 410,000; calls by dose curve; tested in HEK293T cells; further: read-out not given here; nearly all actives have a fitted effect of over 45% in size
Marburg entry inh: qHTS for inhibitors of binding or entry into cells for Marburg Virus; Marburg virus pseudotyped entry inhibition, cell reporter; Potency, µM (top dose mostly 37.8 µM), usual class: inhibitors; hit rate 1.8% among 300,000; AID 540276, 2011; calls by dose curve; tested in HEK293 cells
VACV mCherry inh: qHTS for Stage-Specific Inhibitors of Vaccinia Orthopoxvirus: mCherry Reporter Primary qHTS | hit rate 0.63% among 310,000 | Vaccinia virus mCherry reporter infection, fluorescence | Potency, µM (top dose mostly 36.5 µM), most hits filed as inhibitors; calls by dose curve; tested in A549 cells; further: nearly all actives have a fitted effect of over 35% in size
LASV entry inh: qHTS for Inhibitors of binding or entry into cells for Lassa Virus. hit rate 1.2% among 300,000. Potency, µM (doses to about 37.9 µM), most hits filed as inhibitors. AID 540256, 2011. Lassa virus pseudotype entry inhibition, cell reporter; calls by dose curve; tested in HEK293 cells; further: nearly all actives have a fitted effect of over 50% in size
HCV inhibitor: qHTS Assay for Inhibitors of Hepatitis C Virus (HCV); hit rate 3.4% among 340,000; Huh7.5.1 HCVcc-Cre infection, luciferase reporter, 44 h; Potency, µM (titrated, usually from 41.8 µM), usual class: inhibitors; active means well fitted inhibition curve with a large enough effect; inconclusive means small, poorly fitted or top-dose-only effect, or another doubt; inactive means no such curve, though single readings can be large or run the other way
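Seed cells (1,000/well) for 4 h; treat with compound and infect with HCVcc-Cre, moi about 0.5. Incubate 44 h, then detect luciferase activity.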
Vaccinia Venus: qHTS for Stage-Specific Inhibitors of Vaccinia Orthopoxvirus: Venus Reporter Primary qHTS; Vaccinia virus Venus reporter expression, fluorescence; Potency, µM (titrated, usually from 36.5 µM), hits mostly inhibitors; hit rate 0.46% among 330,000; calls by dose curve; tested in A549 cells; further: nearly all actives have a fitted effect of over 30% in size
Hits are given with their value; n = inactive; u = inconclusive; x = no result given; [ ] = another dose, or the depositor's remark. Compounds with a hit are over-represented: about 5.3% of the library has one in this group of screens.

SMILES	FMDV inh	Marburg entry inh	VACV mCherry inh	LASV entry inh	HCV inhibitor	Vaccinia Venus
CO/N=C/c1ccc(N2CCN(C(=O)c3ccc(F)cc3)CC2)c([N+](=O)[O-])c1	20µM	u	x	u	14.1µM	x
CC(C(=O)NC1CCCC1)N(C(=O)Cn1nnc(-c2ccc(F)cc2)n1)c1ccccc1F (centres undefined)	n	8.2µM	n	u	n	n
CCOC(=O)Cc1ccc(NC(=O)c2ccccc2Br)cc1	n	x	n	x	n	n
Fc1ccc(CNc2ncnc3nc[nH]c23)cc1	x	x	n	x	x	n
C[C@H]1CC[C@H]2C(=O)O[C@H](CO)CN2[C@@H]1c1ccc(Br)cc1	x	n	x	x	x	x
COc1ccccc1NC(=O)C1=C(C)Nc2nc(SCc3ccccc3)nn2C1c1cccnc1 (centres undefined)	n	n	n	u	x	n
NC(=S)N/N=C/c1ccccc1OCc1cccc(Cl)c1	u	u	1.8µM	n	11µM	2µM
CCc1ccc(/C=C2\SC(=S)N(CCCC(=O)Nc3cc(C)on3)C2=O)cc1	16µM	x	n	x	x	n
COC(=O)[C@H](Cc1ccc(C#Cc2ccccc2)cc1)NC(=O)C[C@H]1CCCN(C(=N)N)C1	n	x	x	x	x	x
COc1ccccc1-n1cnc2c(c1=O)c1nc3ccccc3nc1n2-c1ccc(C)c(C)c1	n	x	u	x	7.9µM	u
NC(=O)COC(=O)c1cc(=O)[nH]c2ccccc12	n	x	n	x	10µM	n
COc1ccc(C(=O)N2CCN(c3ccc(C)cc3)CC2)cc1OC	u	x	n	x	n	n
Cc1ccc(C(=O)N(Cc2ccco2)Cc2sccc2C)cc1	n	n	n	n	x	n
CCOC(=O)C1NC2CCC(OCC)CC2C1CCCN1C(=O)C2=C(CCCC2)C1=O (centres undefined)	x	n	x	x	x	x
CSc1nc(N2CCN(c3ccccc3Cl)CC2)c2ccccc2n1	u	u	n	n	u	n
O=S(=O)(c1ccc(Cl)c(Cl)c1)c1snnc1-c1ccccc1	u	5.01µM	x	7.08µM	u	u
CCN(CC)S(=O)(=O)c1cccc(C(=O)N/N=C/c2cccc(O)c2O)c1	n	u	10µM	13µM	u	u
C=CC(=O)Nc1cccc(Nc2nc(N[C@H]3CC[C@H](N(C)C)CC3)nc3c2ncn3C(C)C)c1	u	x	u	x	u	1µM
Cc1ccc(S(=O)(=O)N(CC(O)CN(C)C)c2ccccc2)cc1 (centres undefined)	n	u	n	n	n	u
COc1ccc(N2CCc3c(C)nc4c(OC)cc(OC)cc4c32)c(OC)c1	n	11.6µM	x	u	11.2µM	x
C[N+](C)(C)CC(O)CC(=O)[O-] (centres undefined)	n	x	n	x	x	n
N#CC1=C(N)NC(SCc2ccc(Br)cc2)=C(C#N)C12CCCCC2	n	x	x	x	n	x
COc1cc(/C=N/Nc2ccccc2[N+](=O)[O-])cc(OC)c1O	n	n	n	x	u	n
O=C(O)c1ccc(-[n+]2c(-c3ccccc3)cc(-c3ccccc3)cc2-c2ccccc2)cc1	n	x	n	x	n	n
Cc1ccc(NC(=O)C(=Cc2ccc(C(=O)O)cc2)C(=O)Nc2ccc(C)cc2C)c(C)c1	11µM	x	x	x	u	x
SMILES	FMDV inh	Marburg entry inh	VACV mCherry inh	LASV entry inh	HCV inhibitor	Vaccinia Venus
COc1cc(OC)c(CN2CCCCCCC2)cc1Br	n	n	n	n	n	n
Cc1ccc2cc(C3CC(c4ccco4)=NN3S(=O)(=O)c3ccccc3)c(Cl)nc2c1 (centres undefined)	n	2.6µM	x	16µM	n	x
CCN1C(=O)[C@@H]2[C@H]3[C@H](O)[C@H](O)CC(=NOC[C@H]4O[C@H](c5ccccc5)C=C[C@H]4Oc4ccc(OC)cc4)[C@@H]3CC[C@H]2C1=O	x	n	x	x	x	x
O=C(Nc1cccc(Cl)c1)Nc1cccc(Cl)c1	n	u	u	n	n	u
Cc1ccccc1NC1=C/C(=N\S(=O)(=O)c2ccc(C(=O)O)cc2)c2ccccc2C1=O	u	8.9µM	32µM	u	u	u
COC(=O)[C@@H]1CCCN1C(=O)c1c(OC)cc(=O)n2c1CCN(Cc1ccc3c(c1)CCO3)CC2	n	x	n	x	x	n
COc1cccc(OC)c1OCCCN1CCC(Cc2ccccc2)CC1	n	11µM	n	u	11µM	n
O=C(Cc1ccc(Br)cc1)NC1CCN(Cc2ccccc2)CC1	n	u	n	x	10µM	n
CC(=O)N1CCN([C@@H]2c3cccc4cccc(c34)[C@H]2NS(=O)(=O)c2ccccc2)CC1	x	n	x	x	x	x
COc1ccc2nc(NC(=O)c3nc(S(=O)(=O)Cc4ccccc4F)ncc3Cl)sc2c1	u	u	n	u	x	n
Cc1[nH]c2ccccc2c1/C=N\NC(=O)c1ccccc1Cl	n	x	n	x	x	n
CC[N+]1(C)C2CCC1CC(OC(=O)[C@H]1CCC(C(=O)OC3CC4CCC(C3)[N+]4(C)CC)(c3ccccc3)c3ccccc31)C2 (some centres undefined)	n	x	n	x	x	n
CCn1nc(C)c(NC(=O)CCCSc2nc(-c3ccco3)cc(C(F)(F)F)n2)c1C	u	u	n[1.46 µM]	u	2µM	u
Cc1cnc(C)c(-c2ccc(O)c(CN3CCN(C=O)CC3)c2)n1	n	x	n	x	x	n
Cc1ccc(S(=O)(=O)N2CCCCC2)cc1NC(=O)CSc1ncnc2ccccc12	n	u	11µM	u	u	u

From PubChem
